# From PubChem BioAssay
# Where “and” joins values, the source holds several entries; their conditions need not be identical. Equal entries are not always repeated. Calls of active or inactive are those of the source.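 Rule for the calls, unless noted: active = at least 20% inhibition of 6-phosphogluconate dehydrogenase activity; inactive = the rest.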
# Key:
# [1] = biological target: 6-phosphogluconate dehydrogenase, decarboxylating (Homo sapiens) (UniProt P52209); assay: inhibition of human phosphogluconate dehydrogenase – biochemical, recombinant enzyme, NADPH absorbance, primary screen (AID 1159550); conditions: recombinant 6PGD, NADPH absorbance 341 nm; at 10 µM; stronger effect = higher value
# [2] = EMT-state selective cytotoxicity in co-culture – imaging, PC-3E GFP, TEM4-18 mCherry, primary screen (AID 1345086;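 active = compounds killing one labelled cell type while sparing the other, by normalised counts and ratio limits, not self-fluorescent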;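 for all read-outs here: cells exposed to compound for 72 h before imaging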;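 for red/green cell ratio (normalised): normalised mesenchymal count divided by normalised epithelial count so high means epithelial killing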); conditions: PC-3E GFP / TEM4-18 mCherry co-culture, imaging cell counts, at 1 µM; for red/green cell ratio (normalised): actives lie on both sides
# [3] = P. berghei load reduction in hepatocytes – cell-based, HepG2, luciferase luminescence, HepG2 viability, primary screen (AID 624349; in the data active = parasite load remaining mostly below about 12%, no sharp cut-off; inactive = mostly above about 10%;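 note: 100% = mean of DMSO negative control wells on the same plate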); conditions: P. berghei liver stage in HepG2, luciferase luminescence, concentration not given here; parasite load remaining: stronger effect = lower value; viability: measured here: HepG2 viability without parasites
# [4] = viability loss with induced miR-34 in A549 – imaging, A549 dox-inducible miR-34, nuclei and caspase counts, primary screen (AID 1347080;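 active = compounds whose cell count with miR-34 switched on is under 0.7 times the count with it off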); conditions: A549 miR-34 inducible, Hoechst nuclei count, 48 h
# [5] = MELAS cybrid and Rieske KO viability enhancers – cell-based, MELAS cybrids, Rieske KO mouse fibroblasts, CellTiter-Glo, primary screen (AID 1508586;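 active = mean z-score across replicates of 1.96 or higher in either the MELAS or the Rieske mutant cell line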;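 note: z relative to plate mean and SD of compound and empty wells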); conditions: low glucose
# [6] = biological target: NAD(+) hydrolase SARM1 (Homo sapiens) (UniProt Q6SZW1); assay: blocking NAD cleavage by SARM1 SAM-TIR – cell lysate, NAD-Glo luminescence (AID 1508614;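 active = compound whose remaining NAD level is above about 45 nM, limit read from the data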;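 note: higher remaining NAD means stronger inhibition of SARM1 NADase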); conditions: SAM-TIR HEK293T lysate NADase, at 1 µM, stronger effect = higher value
# [7] = galactose survival enhancers in mitochondrial complex I cybrids – cell-based, galactose medium, ATP luminescence, primary screen (AID 1645843;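 active = z-score of at least 1.8 in each of two replicates, scored against plate mean and spread of sample wells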;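 note: positive z means more ATP and so rescue of galactose-driven cybrid death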); conditions: complex I mutant cybrid cells, 72 h, stronger effect = higher value
# [8] = compounds altering viability of human ES cells (AID 493140; call rule not given here;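 note: cells exposed to compounds for four days before counting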); conditions: human embryonic stem cell survival screen; stronger effect = higher value
# [9] = test system: Aerobactin synthetase IucA (Klebsiella pneumoniae, hypervirulent); assay: biochemical IucA inhibition screen of LOPAC library by absorbance (AID 1346212; call rule not given here;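 note: 100% = no compound wells and 0% = no enzyme wells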); conditions: IucA enzyme assay, absorbance (OD) readout; stronger effect = lower value;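 tested at 8 µM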
# [10] = compounds altering circadian rhythm period length – cell-based, LOPAC library, luminescence reporter (AID 2774; call rule not given here;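 note: values are relative to mean of DMSO wells on each plate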); conditions: circadian reporter cells, at 7 µM, actives lie on both sides
# [11] = test system: Hepatitis C virus NS3 helicase; assay: blockers of NS3h binding to ssDNA – biochemical, fluorescence polarization, LOPAC1280 library, primary screen (AID 687035; in the data active = inhibition above about 37%); conditions: Purified HCV NS3 helicase, Cy5-dT15 ssDNA binding fluorescence polarization; stronger effect = higher value; concentration not given here
# [12] = measured here: epithelial PC-3E GFP cell survival
# [13] = measured here: mesenchymal TEM4-18 mCherry cell survival
# [14] = measured here: relative caspase fold change +Dox/-Dox
# [15] = measured here: total cells with miR-34 induction, stronger effect = lower value
# [16] = measured here: total cells without miR-34 induction
# [17] = MELAS cybrid survival, CellTiter-Glo 48 h, stronger effect = higher value
# [18] = Rieske KO mouse fibroblast survival, CellTiter-Glo 72 h
# Sequence of 6-phosphogluconate dehydrogenase, decarboxylating (Homo sapiens) (P52209 whole entry, looked up): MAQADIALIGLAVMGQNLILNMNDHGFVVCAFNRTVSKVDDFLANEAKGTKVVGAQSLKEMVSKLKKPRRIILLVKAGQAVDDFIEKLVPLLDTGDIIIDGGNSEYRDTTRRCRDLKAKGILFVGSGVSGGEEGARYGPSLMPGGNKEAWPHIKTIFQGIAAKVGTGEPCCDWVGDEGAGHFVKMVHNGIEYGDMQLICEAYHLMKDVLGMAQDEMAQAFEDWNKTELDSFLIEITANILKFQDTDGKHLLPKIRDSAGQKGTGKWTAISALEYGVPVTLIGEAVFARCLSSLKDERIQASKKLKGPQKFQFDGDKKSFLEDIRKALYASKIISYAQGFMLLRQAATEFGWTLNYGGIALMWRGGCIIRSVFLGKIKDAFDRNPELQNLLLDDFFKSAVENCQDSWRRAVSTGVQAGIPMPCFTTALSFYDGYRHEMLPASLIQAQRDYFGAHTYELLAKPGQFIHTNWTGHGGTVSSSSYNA
# Sequence of NAD(+) hydrolase SARM1 (Homo sapiens) (Q6SZW1 whole entry, looked up): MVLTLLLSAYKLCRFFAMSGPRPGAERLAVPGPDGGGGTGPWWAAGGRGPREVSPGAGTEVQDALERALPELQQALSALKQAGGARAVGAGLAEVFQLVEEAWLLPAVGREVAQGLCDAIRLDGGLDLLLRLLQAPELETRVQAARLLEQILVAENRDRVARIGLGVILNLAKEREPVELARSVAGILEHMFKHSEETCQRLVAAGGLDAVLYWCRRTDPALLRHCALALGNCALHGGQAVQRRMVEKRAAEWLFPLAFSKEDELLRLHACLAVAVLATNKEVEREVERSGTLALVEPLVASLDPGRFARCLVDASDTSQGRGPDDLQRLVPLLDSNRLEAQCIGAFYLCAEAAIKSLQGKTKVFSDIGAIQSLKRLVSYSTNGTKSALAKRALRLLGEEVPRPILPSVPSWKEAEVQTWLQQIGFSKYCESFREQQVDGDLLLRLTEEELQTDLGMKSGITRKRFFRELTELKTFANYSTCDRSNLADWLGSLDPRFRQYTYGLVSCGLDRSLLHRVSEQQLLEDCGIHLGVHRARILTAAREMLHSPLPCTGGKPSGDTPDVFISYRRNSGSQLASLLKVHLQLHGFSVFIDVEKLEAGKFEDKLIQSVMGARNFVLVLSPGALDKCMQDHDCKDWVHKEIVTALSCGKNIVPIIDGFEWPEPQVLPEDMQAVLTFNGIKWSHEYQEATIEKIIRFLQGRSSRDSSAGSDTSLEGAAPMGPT
smiles,measurement,setting,value
CNC(=O)Oc1cccc2c1OC(C)(C)O2,inhibition,[1],-4.88% (inactive)
COc1cc2c(cc1OC)[C@H]1C(=O)c3ccc4c(c3O[C@H]1CO2)C[C@@H](C(C)C)O4,inhibition,[1],-1.45% (inactive)
c1cc2c(cc1[C@H]1OC[C@@H]3[C@H]1CO[C@H]3c1ccc3c(c1)OCO3)OCO2,inhibition,[1],-14.7% (inactive)
C=C1[C@@H]2CC[C@H]3[C@]4(C)C[C@H](O[C@@H]5O[C@H](CO)[C@@H](OS(=O)(=O)O)[C@H](OS(=O)(=O)O)[C@H]5OC(=O)CC(C)C)C[C@@H](C(=O)O)[C@H]4CC[C@]3(C2)[C@H]1O,inhibition,[1],5.29% (inactive)
CCCC(C)C1(CC)C(=O)NC(=S)NC1=O (stereo not drawn),inhibition,[1],-1.13% (inactive)
O=C(O)COc1ccc(Cl)cc1Cl,inhibition,[1],-20.1% (inactive)
same,red/green cell ratio (normalised),[2],1.22 (inactive)
same,normalised cell number,[2]; [12],0.89
same,normalised cell number,[2]; [13],1.08
O=S1OCC2C(CO1)C1(Cl)C(Cl)=C(Cl)C2(Cl)C1(Cl)Cl (stereo not drawn),inhibition,[1],5.97% (inactive)
CC(=O)OC1CC(OC2C(O)CC(OC3C(O)CC(OC4CCC5(C)C(CCC6C5CC(O)C5(C)C(C7=CC(=O)OC7)CCC65O)C4)OC3C)OC2C)OC(C)C1OC1OC(CO)C(O)C(O)C1O (stereo not drawn),inhibition,[1],7.01% (inactive)
Clc1ccc(Cl)cc1,inhibition,[1],7.33% (inactive)
NC(=O)CS(=O)C(c1ccccc1)c1ccccc1 (stereo not drawn),parasite load remaining,[3],153% (inactive) and 44.2% (inactive) and 93% (inactive)
same,viability,[3],83% and 104% and 71.7%
same,inhibition,[1],-7.07% (inactive)
same,red/green cell ratio (normalised),[2],1.19 (inactive)
same,normalised cell number,[2]; [12],1.04
same,normalised cell number,[2]; [13],1.24
same,fold change,[4]; stronger effect = lower value,0.912 (inactive) and 0.928 (inactive) and 0.913 (inactive)
same,fold change,[4]; [14],0.934 and 0.471 and 9.69
same,cell count,[4]; [15],8970 and 9060 and 12100
same,cell count,[4]; [16],9830 and 9770 and 13200
same,z-score,[5]; [17],0.264 (inactive)
same,z-score,[5]; [18],0.0685
same,remaining NAD,[6],10 nM (inactive)
same,z-score,[7],0.66 (inactive)
C=CCN1CC[C@]23c4c5ccc(O)c4O[C@H]2C(=O)CC[C@@]3(O)[C@H]1C5,survival,[8],31.3 (inactive)
same,inhibition,[1],-2.77% (inactive)
same,remaining activity,[9],107% (inactive)
same,z-score,[5]; [17],0.056 (inactive) and 0.0574 (inactive)
same,z-score,[5]; [18],-0.112 and -0.417
same,remaining NAD,[6],10 nM (inactive)
same,z-score,[7],0.98 (inactive) and -0.48 (inactive) and 0.575 (inactive)
COc1cc2c(cc1OC)-c1c(oc3c4c(ccc3c1=O)OC(C(C)C)C4)CO2 (stereo not drawn),inhibition,[1],-6.79% (inactive)
same,red/green cell ratio (normalised),"[2]; counts scaled to control wells, 1 = unselective",0.93 (inactive)
same,normalised cell number,[2]; [12],0.99
same,normalised cell number,[2]; [13],0.92
C=C[C@H]1CN2CC[C@H]1C[C@H]2[C@H](O)c1ccnc2ccccc12,parasite load remaining,[3],56.2% (inactive) and 85.6% (inactive) and 31.1% (inactive)
same,viability,[3],103% and 68.9% and 98.9%
same,inhibition,[1],5.53% (inactive)
same,red/green cell ratio (normalised),[2],1.04 (inactive)
same,normalised cell number,[2]; [12],1.08
same,normalised cell number,[2]; [13],1.12
same,fold change,[4]; stronger effect = lower value,0.86 (inactive) and 0.872 (inactive)
same,fold change,[4]; [14],1.26 and 3.36
same,cell count,[4]; [15],9250 and 11500
same,cell count,[4]; [16],10800 and 13200
same,remaining NAD,[6],10 nM (inactive)
CC[C@@H](CO)NC(=O)[C@@H]1C=C2c3cccc4[nH]cc(c34)C[C@H]2N(C)C1,period change,[10],0.19 h (inactive)
same,parasite load remaining,[3],65.8% (inactive) and 65.3% (inactive) and 59.9% (inactive)
same,viability,[3],103% and 77.1% and 98.3%
same,inhibition,[11],-5% (inactive)
same,inhibition,[1],10.6% (inactive)
same,red/green cell ratio (normalised),[2],0.98 (inactive)
same,normalised cell number,[2]; [12],0.88
same,normalised cell number,[2]; [13],0.87
same,remaining activity,[9],107% (inactive)
same,z-score,[5]; [17],0.332 (inactive)
same,z-score,[5]; [18],0.352
same,remaining NAD,[6],10 nM (inactive)
same,z-score,[7],0.87 (inactive) and -0.035 (inactive)
CCc1cccc(C)c1N(C(=O)CCl)C(C)COC (stereo not drawn),inhibition,[1],3.27% (inactive)
O=C(CC[N+](=O)[O-])OC[C@H]1O[C@@H](O)[C@H](OC(=O)CC[N+](=O)[O-])[C@@H](OC(=O)CC[N+](=O)[O-])[C@@H]1OC(=O)CC[N+](=O)[O-],inhibition,[1],0.279% (inactive)
C[C@]12CC[C@@H](OS(=O)(=O)O)C[C@@H]1CC[C@@H]1[C@@H]2CC[C@]2(C)C(=O)CC[C@@H]12,inhibition,[1],5.35% (inactive)
CC[C@H]1CN2CC[C@H]1C[C@@H]2[C@@H](O)c1ccnc2ccc(OC)cc12,inhibition,[1],5.31% (inactive)
same,remaining NAD,[6],10 nM (inactive)
Clc1ccc(COC(Cn2ccnc2)c2ccc(Cl)cc2Cl)c(Cl)c1 (stereo not drawn),inhibition,[1],-24.1% (inactive)
same,red/green cell ratio (normalised),[2],1.04 (inactive)
same,normalised cell number,[2]; [12],0.94
same,normalised cell number,[2]; [13],0.97
same,remaining NAD,[6],10 nM (inactive)
same,z-score,[7],-1.52 (inactive) and -2.01 (inactive)
FC(F)(F)c1cccc(N2CCNCC2)c1,parasite load remaining,[3],134% (inactive)
same,viability,[3],71.2%
same,inhibition,[1],7.13% (inactive)
same,fold change,[4]; stronger effect = lower value,0.923 (inactive)
same,fold change,[4]; [14],1.38
same,cell count,[4]; [15],9590
same,cell count,[4]; [16],10400
same,z-score,[7],0.73 (inactive)
COc1cc2c(cc1OC)[C@@]13CCN4CC5=CCO[C@H]6CC(=O)N2[C@H]1[C@H]6[C@H]5C[C@H]43,parasite load remaining,[3],80.5% (inactive)
same,viability,[3],63.8%
same,inhibition,[1],7.74% (inactive)
same,remaining NAD,[6],10 nM (inactive)
CC[C@@]1(O)C(=O)OCc2c1cc1n(c2=O)Cc2cc3ccccc3nc2-1,period change,[10],-0.48 h (inactive)
same,survival,[8],0.833 (inactive)
same,inhibition,[11],0% (inactive)
same,inhibition,[1],3.3% (inactive)
same,red/green cell ratio (normalised),[2],1.07 (inactive)
same,normalised cell number,[2]; [12],0.28
same,normalised cell number,[2]; [13],0.3
same,remaining activity,[9],90% (inactive)
same,z-score,[5]; [17],-0.725 (inactive) and -0.263 (inactive) and -1.18 (inactive)
same,z-score,[5]; [18],0.467 and -0.232 and -0.237
same,z-score,[7],-0.96 (inactive) and -0.91 (inactive) and -2.17 (inactive)
c1ccc2c(c1)cc1ccc3cccc4ccc2c1c34,inhibition,[1],5.92% (inactive)
same,red/green cell ratio (normalised),[2],0.86 (inactive)
same,normalised cell number,[2]; [12],1.22
same,normalised cell number,[2]; [13],1.05
CCCCCCCCCc1ccc(O)cc1,inhibition,[1],10.5% (inactive)
same,red/green cell ratio (normalised),[2],0.85 (inactive)
same,normalised cell number,[2]; [12],1.34
same,normalised cell number,[2]; [13],1.14
